Assay outcomes (PubChem)
KDM4E inh: JMJD2E (human) inhibition. B2RXH2. JMJD2E catalytic domain, FDH-coupled NADH fluorescence (FDH is formaldehyde dehydrogenase). Potency, µM (highest dose often 57.1 µM), without a hit: top-dose activity change, negative = inhibition, most hits filed as inhibitors. actives 1.6% (n = 230,000). AID 2147; active = well fitted inhibition curve with a large enough effect, not every such curve was filed as active; inconclusive = small, poorly fitted or top-dose-only effect, or another doubt; inactive = no such curve, though single readings can be large or run the other way;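 also: potency is read from the fitted curve at half-maximal effect; 0% = wells with enzyme and -100% = buffer wells without enzyme; nearly all actives have a fitted effect of over 50% in size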
CtBP-E1A blk: CtBP/E1A binding inhibition; AlphaScreen GST-E1A/His-CtBP binding, 1536-well; stronger effect = lower value; activity change, % (concentration not given with the values); actives 0.49% (n = 340,000); AID 651724
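Steps: dispense buffer (Tris pH 8.0, NaCl 300 mM, TCEP 1 mM, BSA, Tween 20); add 5X protein mix (GST-E1A, His-CtBP, 125 nM each); pin 23 nL compound; 2 h at 37 °C, dark; add 5X beads (50 ug/mL); 1 h; read.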
Six1-Eya2 blk: Six1/Eya2 interaction inhibition; AlphaScreen GST-Six1/His-Eya2 binding, biochemical; stronger effect = lower value; activity change, % (test concentration not listed); actives 0.56% (n = 360,000); AID 651725
Target sequence (O00167 whole entry, looked up): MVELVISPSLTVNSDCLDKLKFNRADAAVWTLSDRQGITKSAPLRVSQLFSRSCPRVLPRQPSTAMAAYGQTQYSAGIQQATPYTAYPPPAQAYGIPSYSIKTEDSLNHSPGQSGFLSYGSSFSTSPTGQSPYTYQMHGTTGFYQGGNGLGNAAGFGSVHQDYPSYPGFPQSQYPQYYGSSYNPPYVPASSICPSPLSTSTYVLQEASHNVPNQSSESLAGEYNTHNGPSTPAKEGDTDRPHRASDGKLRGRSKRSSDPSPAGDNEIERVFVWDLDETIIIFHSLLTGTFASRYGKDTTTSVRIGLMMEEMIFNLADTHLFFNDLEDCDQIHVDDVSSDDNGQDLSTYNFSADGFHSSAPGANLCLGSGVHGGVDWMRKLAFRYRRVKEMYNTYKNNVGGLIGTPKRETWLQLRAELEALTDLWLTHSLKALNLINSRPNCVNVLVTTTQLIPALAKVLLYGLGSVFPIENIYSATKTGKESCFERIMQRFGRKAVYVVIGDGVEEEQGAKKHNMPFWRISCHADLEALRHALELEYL
Target sequence (Q15475 whole entry, looked up): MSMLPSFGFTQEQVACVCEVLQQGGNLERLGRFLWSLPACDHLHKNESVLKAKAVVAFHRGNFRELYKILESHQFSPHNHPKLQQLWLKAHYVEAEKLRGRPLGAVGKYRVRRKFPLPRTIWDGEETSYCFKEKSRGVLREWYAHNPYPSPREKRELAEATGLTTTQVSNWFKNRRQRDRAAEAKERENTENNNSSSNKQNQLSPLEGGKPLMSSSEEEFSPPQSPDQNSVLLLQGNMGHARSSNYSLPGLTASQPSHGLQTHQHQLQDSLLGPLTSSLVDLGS
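Six1/Eya2 binding was read as AlphaScreen signal after compounds were pinned into GST-Six1 plus His-tagged Eya2 (5X stock 250/500 nM) in pH 8.0 Tris/NaCl/TCEP buffer, beads added, then incubated 1 h, 37 C, dark.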
L3MBTL1 inh: blocks human L3MBTL1; actives 0.66% (n = 230,000); AlphaScreen L3MBTL1–H3K9me1 peptide binding; Potency, µM (series often up to 57.1 µM), inactives show at the highest dose activity, negative = inhibition, most hits filed as inhibitors; AID 485360; Q9Y468; active = well fitted inhibition curve with a large enough effect; inconclusive = small, poorly fitted or top-dose-only effect; inactive = no such curve, though single readings can be large or run the other way; also: potency is read from the fitted curve at half-maximal effect; nearly all actives have a fitted effect of over 60% in size
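AlphaScreen proximity signal between nickel-chelate acceptor and streptavidin donor beads (final 10 ug/mL) reports binding of 50 nM L3MBTL1 to 75 nM biotin-H3 K9me1 peptide; complex incubated with compounds 30 min at room temperature; cefsulodin titration as control.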
An asterisk follows results filed as active; ? = inconclusive; . = no result shown; ! = repeats disagree; [ ] = remark or other dose. Only a selection was taken, and hits are over-represented in it overall. Rule as the data show it, unless noted: active = activity change below about -65%; inconclusive = mostly about -30% to -63%; inactive = weaker than that. Unless noted, % is scaled to controls: 0 for no effect and ±100 for the full control effect.

SMILES | KDM4E inh | CtBP-E1A blk | Six1-Eya2 blk | L3MBTL1 inh
O=C(N/N=C/C=C/c1ccccc1)c1cnccn1 | 8% | 0 | 13 | .
O=C(O)c1ccc(CSc2nnnn2-c2ccc(F)cc2)cc1 | . | 7 | -5 | .
NC1=NC(=O)/C(=C\c2ccc(O)c([N+](=O)[O-])c2)S1 | 9% | -82* | -76* | 0%
Cc1nnc(C)n1/N=C/c1c(O)ccc2ccccc12 | . | . | -2 | .
O=C(CSc1nnnn1-c1ccc(F)cc1)c1ccc(O)c(O)c1 | 28µM* | 0 | 14 | .
O=C(O)c1cccc(C(=O)O)n1 | 8.9µM* | . | . | 12%
CCOC(=O)C(=Cc1ccc(-n2ccnc2)cc1)C(=O)OCC | 11µM* | 0 | 7 | .
CSCCC(c1nnnn1C(C)(C)C)N1CCN(C/C=C/c2ccccc2)CC1 (stereo not drawn) | . | -13 | -26 | .
O=C(Nc1ccccc1)c1nc[nH]c1C(=O)N1CCN(c2ccccc2)CC1 | . | 3 | 4 | -5%
CC1=C(C(=O)N2CCOCC2)C(c2ccc(O)cc2)NC(=S)N1 (stereo not drawn) | -24% | -5 | 4 | -3%
CN1CCN(S(=O)(=O)c2cccc(C(=O)Nc3cc(C(N)=O)cc(C(N)=O)c3)c2)CC1 | . | ? | -66* | .
CCc1ccc(N=C2NC(=O)/C(=C/c3cc(OC)c(OC)c(OC)c3)S2)cc1 | . | 11 | -8 | -4%
CN(Cc1ccco1)c1ccnc(-c2ccoc2)n1 | 25µM* | . | . | .
CCOC(=O)CC(CC(C)=O)C(=O)OCC (stereo not drawn) | 2% | . | . | .
Cn1c(=O)cc2c3c(c(N4CCCCC4)ccc31)C(=O)c1ccccc1-2 | -1% | . | ? | ?
NC(=O)c1sc(=S)n2c1[nH]c(=O)c1sccc12 | -9% | -82* | ? | 0%
Cc1ccccc1Nc1oc(-c2ccccc2)nc1CCc1ccccc1 | 5% | . | . | .
CCN(CC)S(=O)(=O)c1cccc(NC(=O)C2CC(=O)N(c3ccc4c(c3)OCCO4)C2)c1 (stereo not drawn) | . | -4 | -2 | -2%
Cn1c2ccccc2c2n[nH]c(=O)nc21 | 3% | -2 | -25 | .
CC(=O)Oc1ccc2c(c1)Oc1cc(OC(C)=O)ccc1C21OC(=O)c2ccccc21 | 2% | -28 | -82* | -12%
CCCCCCCCCCOCCC(=O)O | 7% | . | . | .
Cc1cc(C)n(CCC(=O)N/N=C/c2ccc(O)cc2O)n1 | 14µM* | -69* | -86* | 20%
CNc1nc(NCc2ccc(N(C)C)cc2)c2sccc2n1 | . | ? | -67* | .
OCCN1CCN(C(c2cccs2)c2ccc3cccnc3c2O)CC1 (stereo not drawn) | 8.9µM* | . | . | -3%
CCCn1c(CCNc2nc(-c3cccc(Br)c3)cs2)nc2ccccc21 | . | -4 | -2 | .
SMILES | KDM4E inh | CtBP-E1A blk | Six1-Eya2 blk | L3MBTL1 inh
CC(C)n1c(O)c(N=NC(=O)c2ccccc2NS(=O)(=O)c2cccs2)c2ccccc21 | -2% | . | -86* | 1%
NC(=NCCc1ccccc1)NS(=O)(=O)c1ccc2ccccc2c1 | 3% | -1 | -4 | -5%
COc1ccccc1CN1CC(C(=O)NCCN2CCOC2=O)CCC1=O (stereo not drawn) | . | 6 | 0 | .
COC(=O)C1CCN(C2=C(NS(=O)(=O)c3ccc(Cl)cc3)C(=O)c3ccccc3C2=O)CC1 | -8% | -79* | -67* | ?
Oc1ccc(N=Nc2ccc3c(c2)OCCO3)c2cccnc12 | ? | -84* | -77* | ?
COC(=O)c1ccc(C(NC(=O)OCc2ccccc2)/C(F)=C/[C@@H](C)C(=O)NCCc2c[nH]c3ccc(OC)cc23)cc1 (stereo partly drawn) | -5% | . | . | .
CCc1ccc(OC(=O)/C=C/c2ccco2)cc1 | . | 7 | 22 | -7%
CCC(C)C(=O)N1c2ccccc2C(=C2SC(C(=O)OC)=C(C(=O)OC)S2)C(=S)C1(C)C (stereo not drawn) | -11% | -83* | -80* | ?
O=[N+]([O-])c1ccc(NN=Cc2cccc3ccccc23)cc1 | . | 4 | 1 | .
Cc1ccc(C(=O)OCC(=O)Nc2ccc(N3CCOCC3)cc2)cc1 | . | 6 | -8 | -2%
COc1ccc(CCNC(=O)c2cc3c(cc2Cl)N2CCCCCC2=NS3(=O)=O)cc1 | . | -23 | 8 | 6%
Cc1ccc(Cl)c(N/C=C/C(=O)c2ccccc2)c1 | . | . | 0 | 3%
Cc1cccc(N2CCN(C(=O)C3CCN(S(=O)(=O)N4CCOCC4)CC3)CC2C)c1 (stereo not drawn) | -5% | . | -1 | .
COc1cccc(Nc2nc(C(N)CCc3ccccc3)cs2)n1 (stereo not drawn) | . | ? | -18 | .
COCc1cc(C)nc(OCC(=O)N/N=C/c2ccccc2O)c1C#N | 25µM* | -84* | -91* | -24%
COC(=O)CCC(=O)OC1(C)C(=O)C=C2C=C(CCCNC(=O)OC(C)(C)C)OC=C2C1=O (stereo not drawn) | -2% | . | . | .
CCOc1ccc2noc3c2c1C(=O)c1ccccc1-3 | ? | 3 | 0 | -12%
CCOC(=O)c1sc(NC(=O)CNCc2ccccn2)c(C(=O)OCC)c1C | 5% | -71* | ? | -18%
CCCCC(=O)NC(c1cccs1)c1cc(Cl)c2cccnc2c1O (stereo not drawn) | ? | . | ? | 5%
COc1cccc(NC(=O)c2nc(S(C)(=O)=O)ncc2Cl)c1 | . | -90* | 24 | .
Nc1nc2ncc(-c3ccsc3)c(N)n2n1 | -2% | -1 | 10 | -3%
Cc1cc(=S)nc(-c2ccccn2)[nH]1 | ? | -69* | -85* | -7%
COc1ccc(C(C)NC(=O)C2CCN(CCCc3ccccc3)CC2)cc1OC (stereo not drawn) | . | 0 | 25 | .
O=C(Cn1[nH]c(=O)c2ccccc2c1=O)OCC(=O)c1ccc(Br)cc1 | . | -8 | 3 | 1%
CCCCCCCCCCCCCc1ccco1 | -17% | . | . | .
SMILES | KDM4E inh | CtBP-E1A blk | Six1-Eya2 blk | L3MBTL1 inh
O=C(O)c1ccc(S(=O)(=O)N[C@H](Cc2ccc(C(F)(F)F)cc2)C(=O)O)cc1 | . | . | . | 40%
Cn1c(SCC(=O)N/N=C/c2ccc([N+](=O)[O-])s2)nnc1-c1ccc(Cl)cc1 | 0% | -5 | -8 | -19%
Cc1ccc(NC2Sc3ccccc3NC2=O)cc1 (stereo not drawn) | 22µM* | 14 | -2 | -3%
O=C(CSc1nc2ccc(Nc3nc(N4CCOCC4)nc(N4CCOCC4)n3)cc2s1)Nc1ccccc1Cl | . | 5 | 3 | .
Cc1c(C(=O)NNC(=S)Nc2cccc(Cl)c2)nnn1-c1ccccc1 | 3% | -2 | -85* | ?
CCc1cc(C(=O)Nc2nc(-c3ccccn3)cs2)sc1C | . | -67* | ? | -5%
O=c1c(OC2OC(CO)C(O)C(O)C2OC2OC(CO)C(O)C(O)C2O)c(-c2ccc(O)cc2)oc2cc(O)cc(O)c12 (stereo not drawn) | 28µM* | -2 | -5 | .
